Reference: the supplement of paper PMC12645437, “Orthogonal IMiD-Degron Pairs Induce Selective Protein Degradation in Cells” (ACS Chemical Biology, 2025)
In all, about 8,300 sequences were measured (“log2 fold change of degron read counts, EGFP-low vs EGFP+ sorted cells (limma voom), compound-induced degradation”: median about -1.1, highest 2% from about 3.2 on). This excerpt belongs to a sample that is enriched for the highest values.

T1: CRBN, Q96SW2
T1 chain: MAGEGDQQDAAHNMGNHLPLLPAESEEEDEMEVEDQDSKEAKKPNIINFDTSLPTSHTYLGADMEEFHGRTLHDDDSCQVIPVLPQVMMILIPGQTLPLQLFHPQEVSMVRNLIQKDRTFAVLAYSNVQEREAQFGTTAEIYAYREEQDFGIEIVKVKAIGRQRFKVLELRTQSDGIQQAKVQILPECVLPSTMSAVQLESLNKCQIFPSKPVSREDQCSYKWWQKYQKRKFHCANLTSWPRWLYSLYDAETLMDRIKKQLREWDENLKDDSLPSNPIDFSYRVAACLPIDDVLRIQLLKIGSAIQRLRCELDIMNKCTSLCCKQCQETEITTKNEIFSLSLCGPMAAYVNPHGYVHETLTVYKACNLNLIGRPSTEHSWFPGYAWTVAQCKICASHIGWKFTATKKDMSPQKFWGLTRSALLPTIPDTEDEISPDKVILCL


Biological target: T1, CRBN, Q96SW2
Assay: log2 fold change of degron read counts, EGFP-low vs EGFP+ sorted cells (limma voom), compound-induced degradation; higher = more compound-induced degradation of the degron-EGFP fusion; degrons are variants of IKZF1/3 zinc finger 2; compound dose not given here
Details: Jurkat, 18 h
[1] = compound: compound 19 (5-tert-butyl-thalidomide)
[2] = compound: compound 22 (5-morpholino-thalidomide)
[3] = compound: compound 33 (diphenyl IMiD analogue)
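Further: pooled lentiviral library of zinc finger degron-EGFP fusions in mCherry-positive Jurkat cells, FACS-sorted after compound exposure, with degron abundance counted by next-generation sequencing.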

Row | Sequence | log2 fold change of degron read counts [1] | log2 fold change of degron read counts [2] | log2 fold change of degron read counts [3] | log2 fold change of degron read counts (compound: thalidomide)
1 | FLCEQCGAMFTQKGNLLRHIKL [46F_47L_49E_50Q_52G_53A_54M_55F_67L_, Q9UKT9] | -2.2 | -2.48 | -0.823 | -1.31
2 | FECDICGAIFTQKGNLLRHIKL [46F_47E_49D_50I_52G_53A_54I_55F_67L_, Q9UKT9] | -1.92 | -1.75 | -0.965 | 0.171
3 | FQCNQCGAFFTQKGNLLRHIKL [46F_47Q_49N_50Q_52G_53A_54F_55F_67L_, Q9UKT9] | -2.56 | -2.44 | -1.62 | -1.28
4 | FICEQCGANFTQKGNLLRHIKL [46F_47I_49E_50Q_52G_53A_54N_55F_67L_, Q9UKT9] | -2.09 | -0.316 | 0.362 | 0.322
5 | FRCNICGASFTQKGNLLRHIKL [46F_47R_49N_50I_52G_53A_54S_55F_67L_, Q9UKT9] | 0.331 | 0.291 | 0.894 | 0.839
6 | FFCDICGARFTQKGNLLRHIKL [46F_47F_49D_50I_52G_53A_54R_55F_67L_, Q9UKT9] | 3.58 | 3.35 | 0.994 | 0.0481
7 | FQCDICGARFTQKGNLLRHIKL [46F_47Q_49D_50I_52G_53A_54R_55F_67L_, Q9UKT9] | -1.01 | 1.3 | 0.0735 | 3.03
8 | FACDICGARFTQKGNLLRHIKL [46F_47A_49D_50I_52G_53A_54R_55F_67L_, Q9UKT9] | 3.46 | 1.91 | -1.69 | -0.979
9 | FRCDICGARFTQKGNLLRHIKL [46F_47R_49D_50I_52G_53A_54R_55F_67L_, Q9UKT9] | -1.84 | -2.03 | -1.21 | -0.575
10 | FWCDICGARFTQKGNLLRHIKL [46F_47W_49D_50I_52G_53A_54R_55F_67L_, Q9UKT9] | 3.15 | 3.82 | 0.741 | 0.265
11 | FTCDICGARFTQKGNLLRHIKL [46F_47T_49D_50I_52G_53A_54R_55F_67L_, Q9UKT9] | 1.44 | 2.55 | 0.655 | 1.76
12 | FCCDICGARFTQKGNLLRHIKL [46F_47C_49D_50I_52G_53A_54R_55F_67L_, Q9UKT9] | 2.34 | 2.23 | 0.356 | 1.57
13 | FDCDICGARFTQKGNLLRHIKL [46F_47D_49D_50I_52G_53A_54R_55F_67L_, Q9UKT9] | 1.85 | 0.0154 | -1.13 | -0.0241
14 | FVCDICGARFTQKGNLLRHIKL [46F_47V_49D_50I_52G_53A_54R_55F_67L_, Q9UKT9] | 0.23 | 1.75 | -0.304 | 1.47
15 | FYCDICGARFTQKGNLLRHIKL [46F_47Y_49D_50I_52G_53A_54R_55F_67L_, Q9UKT9] | 3.31 | 3.35 | 0.716 | -0.312
16 | FGCDICGARFTQKGNLLRHIKL [46F_47G_49D_50I_52G_53A_54R_55F_67L_, Q9UKT9] | 2.15 | 0.817 | -1.24 | 0.195
17 | FLCDICGARFTQKGNLLRHIKL [46F_47L_49D_50I_52G_53A_54R_55F_67L_, Q9UKT9] | -0.594 | -2.06 | -0.802 | 0.425
18 | FGCDVCGALFTQKGNLLRHIKL [46F_47G_49D_50V_52G_53A_54L_55F_67L_, Q9UKT9] | -0.285 | -1.26 | 0.277 | -1.67
19 | FLCNQCGRHFTQKGNLLRHIKL [46F_47L_49N_50Q_52G_53R_54H_55F_67L_, Q9UKT9] | -2.4 | -2.59 | -2.64 | -2
20 | FSCNVCGAYFTQKGNLLRHIKL [46F_47S_49N_50V_52G_53A_54Y_55F_67L_, Q9UKT9] | -0.837 | -0.921 | 0.627 | -0.674
21 | FACNQCGRGFTQKGNLLRHIKL [46F_47A_49N_50Q_52G_53R_54G_55F_67L_, Q9UKT9] | -2.53 | -2.62 | -2.49 | -2.4
22 | FECNQCGATFTQKGNLLRHIKL [46F_47E_49N_50Q_52G_53A_54T_55F_67L_, Q9UKT9] | -2.51 | -3.02 | -2.92 | -1.69
23 | FICDQCGARFTQKGNLLRHIKL [46F_47I_49D_50Q_52G_53A_54R_55F_67L_, Q9UKT9] | -2.79 | -0.912 | -0.818 | -1.23
24 | FSCPICGAWFTQKGNLLRHIKL [46F_47S_49P_50I_52G_53A_54W_55F_67L_, Q9UKT9] | 0.603 | -0.272 | 0.788 | -0.152
25 | FVCNQCGADFTQKGNLLRHIKL [46F_47V_49N_50Q_52G_53A_54D_55F_67L_, Q9UKT9] | -3.46 | -3.35 | -3.82 | -2.79
26 | FRCEICGRRFTQKGNLLRHIKL [46F_47R_49E_50I_52G_53R_54R_55F_67L_, Q9UKT9] | -2.67 | -2.2 | -1.21 | -0.634
27 | FSCDQCGAEFTQKGNLLRHIKL [46F_47S_49D_50Q_52G_53A_54E_55F_67L_, Q9UKT9] | -2.57 | -3.41 | -1.87 | -2.94
28 | FCCPICGRCFTQKGNLLRHIKL [46F_47C_49P_50I_52G_53R_54C_55F_67L_, Q9UKT9] | -0.609 | -0.825 | 0.868 | 0.188
